# Screens from PubChem.
# Shown are actives, neighbours in structure and some others; about 12% of the full set was active somewhere.
# JMJD2A Tudor inh – blocks the human JMJD2A Tudor domain. O75164. AlphaScreen JMJD2A-Tudor / H3K4me3 peptide binding. Potency, µM (titrated, usually from 114 µM), inactives show at the top dose activity change, negative = inhibition, most hits filed as inhibitors. actives 4.4% (n = 390,000); further: on the % scale 0 is the no-effect control and ±100 the full control effect; nearly all actives have a fitted effect of over 50% in size
# Target sequence (O75164 whole entry, looked up, the tested form may be a part): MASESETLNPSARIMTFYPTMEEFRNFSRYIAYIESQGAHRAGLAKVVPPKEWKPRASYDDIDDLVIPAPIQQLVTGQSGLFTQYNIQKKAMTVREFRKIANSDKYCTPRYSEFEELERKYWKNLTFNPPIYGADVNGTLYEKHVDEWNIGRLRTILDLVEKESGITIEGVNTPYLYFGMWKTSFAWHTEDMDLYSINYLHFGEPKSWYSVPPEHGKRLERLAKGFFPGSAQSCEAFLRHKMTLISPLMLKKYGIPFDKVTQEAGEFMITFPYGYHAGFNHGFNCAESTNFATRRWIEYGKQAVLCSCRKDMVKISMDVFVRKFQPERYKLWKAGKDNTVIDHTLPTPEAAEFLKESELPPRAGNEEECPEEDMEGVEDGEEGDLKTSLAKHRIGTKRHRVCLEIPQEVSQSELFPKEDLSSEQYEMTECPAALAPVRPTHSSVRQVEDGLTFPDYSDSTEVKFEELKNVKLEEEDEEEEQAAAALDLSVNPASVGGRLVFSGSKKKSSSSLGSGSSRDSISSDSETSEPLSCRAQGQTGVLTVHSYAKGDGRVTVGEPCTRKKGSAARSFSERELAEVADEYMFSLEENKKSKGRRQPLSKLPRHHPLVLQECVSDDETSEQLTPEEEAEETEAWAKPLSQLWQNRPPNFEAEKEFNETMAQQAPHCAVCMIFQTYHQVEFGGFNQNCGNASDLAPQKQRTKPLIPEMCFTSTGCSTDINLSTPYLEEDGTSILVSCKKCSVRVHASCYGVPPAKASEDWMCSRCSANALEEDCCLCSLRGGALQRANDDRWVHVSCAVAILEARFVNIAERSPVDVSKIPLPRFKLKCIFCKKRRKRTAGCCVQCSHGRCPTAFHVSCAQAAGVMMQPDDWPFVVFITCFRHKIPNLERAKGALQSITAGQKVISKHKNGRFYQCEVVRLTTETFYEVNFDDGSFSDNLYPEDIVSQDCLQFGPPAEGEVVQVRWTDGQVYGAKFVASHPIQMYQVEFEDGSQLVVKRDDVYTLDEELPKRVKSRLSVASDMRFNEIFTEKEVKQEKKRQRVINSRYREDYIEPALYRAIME
# HP1b chromo inh – blocks HP1-beta chromodomain binding to methylated histone tails | Potency, µM (doses to about 114 µM), without a hit: at the highest dose activity change, negative = inhibition, hits mostly inhibitors | AlphaScreen HP1-beta / biotin-H3K9me3 peptide binding | P83916 | actives 0.56% (n = 390,000); further: nearly all actives have a fitted effect of over 70% in size
#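 HP1-beta protein (50 nM final) preincubated 30 min at room temperature with biotinylated H3(1-18)K9me3 peptide (50 nM) in PBS pH 7.4, 0.01% Tween-20, then compound added for 30 min. AlphaScreen streptavidin donor/nickel chelate acceptor beads (10 ug/mL final), 30 min dark, luminescence read.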
# L3MBTL1 inh – L3MBTL1 (human) inhibition; AlphaScreen L3MBTL1–H3K9me1 peptide binding; actives 0.66% (n = 230,000); Potency, µM (highest dose often 57.1 µM), for inactives: top-dose activity, negative = inhibition, hits mostly inhibitors; Q9Y468; further: on the % scale 0 is the no-effect control and ±100 the full control effect; nearly all actives have a fitted effect of over 60% in size
#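 L3MBTL1 (50 nM) pre-complexed 30 min with biotinylated H3(1-15)K9me1 peptide (75 nM), then compounds added for 30 min at room temperature; AlphaScreen streptavidin donor/nickel chelate acceptor beads (10 ug/mL final) read after 30 min dark incubation.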
# G9a block – blocks human histone lysine methyltransferase G9a | Q96KQ7 | G9a H3K9 monomethylation, AlphaScreen, 2 h | Potency, µM (highest dose often 102 µM), for the others: at the highest dose activity, negative = inhibition, hits mostly inhibitors | actives 8.8% (n = 350,000); further: on the % scale 0 is the no-effect control and ±100 the full control effect; nearly all actives have a fitted effect of over 75% in size
#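 G9a (20 nM) preincubated 15 min RT with compounds, then 500 nM biotinylated H3K9 peptide and 20 uM SAM added; 2 h RT reaction. Monomethyl-H3K9 product detected by AlphaScreen with anti-H3K9me1 antibody, streptavidin donor and anti-rabbit IgG acceptor beads.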
# BAZ2B inh – inhibitors of human BAZ2B bromodomain; Potency, µM (highest dose often 114 µM), inactives show top-dose activity change, negative = inhibition, hits mostly inhibitors; Q9UIF8; AlphaScreen BAZ2B-H3K14Ac peptide displacement; actives 4.4% (n = 360,000); further: on the % scale 0 is the no-effect control and ±100 the full control effect; nearly all actives have a fitted effect of over 60% in size
#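 Compounds, titrated to a top concentration of 110 uM, were incubated 30 min at room temperature with preformed BAZ2B/acetyl-K14 H3 peptide complex (50 nM each). Proximity signal was measured by AlphaScreen after 20 min with beads.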
# Sfp PPTase inh – inhibitors of Bacillus subtilis Sfp phosphopantetheinyl transferase. Q9F4F7. Biochemical Sfp PPTase activity, qHTS. Potency, µM, without a hit: largest response in the series, negative = inhibition, most hits filed as inhibitors. actives 3.5% (n = 310,000);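 further: the enzyme is Sfp with the accession as filed and its product quenches rhodamine fluorescence; 0% = enzyme reaction without inhibitor and -100% = no enzyme wells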
#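 Fluorescence-quenching assay with 15 nM Sfp, 5 uM rhodamine-CoA and 12.5 uM BHQ-2-labelled ybbR peptide in pH 7.6 Hepes/MgCl2 buffer. Enzyme was pre-incubated with compound for 15 min at room temperature. Rate was taken from the 30-min fluorescence change (525/598 nm).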
# The depositor's hits bear a star; ? = inconclusive; nt = not tested or not shown; ! = not active in a repeat; [ ] = another dose, or the depositor's remark. The call rests on the fitted dose curve; in most records, active means well fitted curve in the direction sought with a large enough effect; inconclusive means small, poorly fitted or top-dose-only effect, or another doubt; inactive means no such curve, though single readings can be large; an effect the other way counts as inactive or inconclusive. Potency means the concentration at half of the fitted maximal effect.
SMILES,JMJD2A Tudor inh,HP1b chromo inh,L3MBTL1 inh,G9a block,BAZ2B inh,Sfp PPTase inh
O=C(Nc1nc(COc2ccccc2)cs1)C12CC3CC(CC(C3)C1)C2,15%,108%,nt,45µM*,-3%,28%
O=c1c2c3nc4ccccc4nc3n(-c3ccc4c(c3)OCCO4)c2ncn1C1CCCC1,79µM*,42%,3%,-5%[59 µM],nt,6%
N#CC(C#N)=C1NC(N)=C(C#N)C(c2ccccc2)=C1C#N,nt,nt,nt,3.5µM*,?,56µM*
O=C(CNCc1ccco1)Nc1cc(S(=O)(=O)N2CCOCC2)ccc1N1CCOCC1,18µM*,?,-1%,nt,nt,nt
CC(OCC(O)CN(C)CCOc1ccccc1)c1ccc(Cl)cc1 (centres undefined),3.5µM*,?,2%,?,?,-23%
Cc1ccccc1NC(=S)NCc1ccccc1,-19%,28%,1%,-7%[59 µM],-11%,7%
Brc1ccc2c(c1)c1cc(Br)ccc1n2CC1CO1 (centres undefined),nt,nt,nt,nt,nt,-12%
C/C(=N\NC(=O)C1CCCN(S(=O)(=O)c2ccccc2)C1)c1ccccn1 (centres undefined),79µM*,47%,-7%,51%[59 µM],?,9%
COc1ccccc1CNC(=O)c1oc2ccc(S(=O)(=O)N3CCCCC3)cc2c1C,-17%,12%,nt,5%[59 µM],-3%,nt
CC(Oc1ccc2c(-c3ccccc3)cc(=O)oc2c1)C(=O)NC(Cc1c[nH]c2ccc(O)cc12)C(=O)O (centres undefined),?,11%,nt,nt,?,-1%
O=C(c1ccco1)N(Cc1cc2ccccc2[nH]c1=O)CC1CCCO1 (centres undefined),10%,36%,nt,5%,-1%,14%
COc1cc(NC(=S)NCc2cccnc2)cc(OC)c1OC,-3%,40%,2%,7%,1%,?
O=C(CCn1c(=O)c2ccccc2n(Cc2cccc(F)c2)c1=O)NCc1ccc2c(c1)OCO2,1%,20%,nt,6%[59 µM],-1%,nt
COc1cc(C(=O)O)cc(OC)c1OCc1cc(C(=O)O)oc1C,?,-5%,?,50µM*,?,17%
N#Cc1c(N(CCO)CCO)nc(N)c2c(N)nc3c(c12)CC(=O)N3Cc1cccs1,?,-15%,-24%,45µM*,?,4%
Cc1ccc(OCC(=O)Nc2ccc(Cl)c(-c3nc4ncccc4o3)c2)cc1C,-1%,46%,nt,-9%[59 µM],-1%,nt
NS(=O)(=O)c1ccc(N=Nc2c[nH]c(=O)c(O)c2)cc1,7.1µM*,50µM*,?,11µM*,7.9µM*,45µM*
C=C1/C(=C\C=C2/CCC[C@]3(C)[C@@H]([C@H](C)/C=C/[C@@H](O)C4CC4)CC[C@@H]23)C[C@@H](O)C[C@@H]1O,nt,nt,nt,-2%[12.7 µM],nt,-6%
CS(=O)(=O)c1ccc(C(=O)OCC(=O)N2CCCC2)cc1[N+](=O)[O-],-19%,37%,nt,nt,nt,nt
Cc1[nH]nc(N)c1N=Nc1ccc(Br)cc1,nt,nt,?,nt,40µM*,0%
CCC(C)n1ncn(-c2ccc(N3CCN(c4ccc(OCC5COC(Cn6cncn6)(c6ccc(Cl)cc6Cl)O5)cc4)CC3)cc2)c1=O (centres undefined),?,-2%,nt,?,?,3%
CCOC(=O)c1ccc(N2CCN(c3ccccc3OC)CC2)c(NC(=O)Nc2ccc(CC)cc2)c1,?,27%,nt,?,-21%,nt
CN(C)C(=O)CSc1nc(-c2cccs2)c(-c2cccs2)[nH]1,-14%,7%,nt,?,-38%,18%
CCNS(=O)(=O)c1ccc(NC(=O)c2ccccc2SCCOC)cc1,7%,-24%,4%,16µM*,21%,2%
O=C1Cc2cc(S(=O)(=O)N3CCN(c4ccc(O)cc4)CC3)ccc2N1,126µM*,nt,nt,nt,nt,nt
SMILES,JMJD2A Tudor inh,HP1b chromo inh,L3MBTL1 inh,G9a block,BAZ2B inh,Sfp PPTase inh
CCOC(=O)CNC(=O)c1cc2c(=O)n(CC)c3ccccc3c2s1,-14%,22%,nt,8%[59 µM],-2%,nt
CC(C)c1ccc(/C=N/n2c(COc3ccccc3)n[nH]c2=S)cc1,35µM*,40µM*,nt,50µM*,?,-22%
COc1ccc(CNC(=O)c2sc(=S)n(-c3ccc(OC)cc3)c2N)cc1,?,?,nt,?,?,20µM*
COC(=O)CSc1cc([N+](=O)[O-])ccc1NC(=O)OC,-11%[57.1 µM],34%,nt,35µM*,-3%,-9%
Cc1cccc(N2CCN(c3ccc(N4C(=O)CCCC4=O)cc3[N+](=O)[O-])CC2)c1C,-19%,-7%,-7%,16%,-8%,-7%
COC(=O)CSc1nnc([C@H](Cc2ccccc2)NC(=O)OC(C)(C)C)o1,13%,26%,5%,18%,2%,1%
COc1ccc(NC(=O)c2ccccc2SC)cc1,-6%,37%,-9%,45µM*,8%,-2%
COc1cccc(CNC(=O)c2cc3c(cc2Cl)N2CCCCCC2=NS3(=O)=O)c1,-9%,33%,0%,11µM*,10%,nt
CCn1c(SCc2cccc(C(=O)O)c2)nnc1-c1ccccc1,-11%,24%,2%,56µM*,-2%,21%
Cc1cccc(C(=O)OCC(=O)N2CC(C)OC(C)C2)c1C (centres undefined),-13%,20%,nt,24%,-3%,7%
c1ccc(CN(CCN(Cc2ccccn2)Cc2ccccn2)Cc2ccccn2)nc1,nt,nt,nt,-8%[59 µM],nt,25%
COc1ccc(-n2c(O)c(/C=N/NS(=O)(=O)c3ccc(C)cc3)c3ccccc3c2=O)cc1OC,?,8%,-8%,11µM*,?,6%
O=C(Cc1csc2nc(-c3ccc(F)cc3)cn12)NCc1ccccc1,-6%,21%[57 µM],nt,3%[59 µM],-22%,nt
COc1ccc(CN2CCNC(=O)C2CC(=O)N(C)CC2CCOCC2)cc1C (centres undefined),-17%,29%,nt,79µM*,-23%,14%
CCN1C(=O)/C(=C2\SC(=S)N(NC(=O)c3cccnc3)C2=O)c2ccccc21,?,-14%,nt,40µM*,?,-11%
COc1cccc(N2CCN(c3ccc4nnc(CCC(=O)Nc5ccc(C)cn5)n4n3)CC2)c1,-33%,-12%,nt,-2%,-36%,1%
CCN(CC)S(=O)(=O)c1ccc(N2CCCC2)c(NC(=O)c2ccc(N3CCCC3=O)cc2)c1,-20%,9%,3%,35µM*,-4%,nt
COc1ccccc1NC1=CC(=O)CC(c2ccccc2)C1 (centres undefined),-7%,29%,-3%,?,2%,-3%
